Experimental data from PubChem BioAssay AID504465 (National Center for Advancing Translational Sciences (NCATS), 2011).
Out of some 2,100 compounds screened, about 210 (10%) were called active. Roughly 53% stayed inconclusive and do not appear here. Some of the results follow. Unmarked numbers belong to inactive results. Calls come from the whole dose curve; as a rule, active = well fitted inhibition curve with a large enough effect; inconclusive = small, poorly fitted or top-dose-only effect, or effect the other way; inactive = no such curve, though single readings can be large or run the other way.

Experiment: IN Cell qHTS Assay for Inhibitors of the mTORC1 Signaling Pathway in MEF (Tsc2-/-, p53-/-) Cells: Sytravon; note: nearly all actives have a fitted effect of over 60% in size
Conditions: phospho-rpS6 immunofluorescence, 24 h; series mostly up to 38.3 µM; activity, negative = inhibition: at the top concentration
How it was run: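 Immunofluorescence of rpS6 phosphorylation (Ser235/236) in mouse embryonic fibroblasts lacking Tsc2 and p53, after 24 h compound exposure; Hoechst-normalized signal imaged, each well scored as % active cells relative to rapamycin (7.5 nM) and DMSO controls.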
Potency is the fitted concentration of half-maximal effect.

| SMILES | activity, negative = inhibition [%] | Potency |
| --- | --- | --- |
| COc1ccc2c(c1)c(=O)c(S(=O)(=O)c1ccc(Cl)cc1)cn2C | -15.6 |  |
| Cc1[nH]n2c(=O)cc(-c3ccc(Cl)cc3)nc2c1-c1ccccc1 | -21.5 |  |
| CCCS(=O)(=O)N1CC(=O)N(c2ccccc2C)C(C)(C(=O)NC2CCCC2)C1 (configuration not stated) | -15 |  |
| CC(C)c1ccc(NC(=O)c2ccc(F)c(S(=O)(=O)N3CCN(c4ccccc4F)CC3)c2)cc1 | 6.25 |  |
| CCN(Cc1ccccc1)Cc1c(O)ccc2oc(C)c(C(=O)Nc3ccc(C)cc3C)c12 | -5.82 |  |
| CCc1ccc(C(=O)CC2(O)C(=O)N(Cc3ccc(C)cc3)c3ccccc32)cc1 (configuration not stated) | -88.7 |  |
| Cc1ccc(S(=O)(=O)c2nc(-c3cccs3)oc2SCC(=O)Nc2cc(C)cc(C)c2)cc1 |  | 16.5 µM (active) |
| CCOc1cc(C2c3c(-c4ccc(Br)cc4)n[nH]c3C(=O)N2c2ccc(Cl)cc2)ccc1O (configuration not stated) | -96.1 |  |
| Cc1ccc(-c2nnc(Nc3cccc(Cl)c3)c3ccccc23)cc1S(=O)(=O)N1CCN(C)CC1 |  | 9.27 µM (active) |
| Cc1c(Cl)ccc2sc(NC(=O)c3ccc(S(=O)(=O)N4CCCc5ccccc54)cc3)nc12 | -20.5 |  |
| CCOc1ccccc1NC(=O)Cn1ccn(Cc2ccc(C)cc2)c(=O)c1=O | -8.7 |  |
| COc1ccccc1N1CCN(CC(O)COc2ccc(C)cc2C(C)(C)C)CC1 (configuration not stated) | 15.3 |  |
| Cc1cccc(C)c1NC(=O)Cn1c(=O)n(CCC(=O)NCc2ccccc2Cl)c(=O)c2sccc21 | -89.9 |  |
| CC(Sc1nc2c([nH]c3ccccc32)c(=O)n1-c1ccccc1)c1ccccc1 (configuration not stated) | -0.445 |  |
| CCOc1ccc(OCC)c(NC(=O)Cn2nc(CC)n3c(cc4sccc43)c2=O)c1 | 4.76 |  |
| CCC(C)S(=O)(=O)c1oc(-c2ccc(F)cc2)nc1S(=O)(=O)c1ccc(F)cc1 (configuration not stated) |  | 1.04 µM (active) |
| COc1cc(C(=O)n2nc(C)c(Sc3ccc(Cl)cc3)c2C)cc(OC)c1OC |  | 11.7 µM (active) |
| CCOc1ccc(-n2c(-c3ccccc3)c(C)n3c4c(=O)n(C)c(=O)n(C)c4nc23)cc1 | -5.32 |  |
| COc1ccc(-c2cc(C(F)(F)F)nc(S(C)(=O)=O)n2)cc1 |  | 11.7 µM (active) |
| CC(=O)c1cccc(NC(c2ccc(F)cc2)c2nnc(-c3ccccc3)o2)c1 (configuration not stated) | 0 |  |
| O=c1c2ccccc2n(Cc2cccc(F)c2)c(=O)n1Cc1ccccc1Cl | -28.4 |  |
| O=C(Cn1cc(SCc2cccc(C(F)(F)F)c2)c2ccccc21)N1CCCCCC1 | -22.9 |  |
| CCCN1C(=O)c2[nH]nc(-c3ccccc3O)c2C1c1cccc(OCc2ccccc2)c1 (configuration not stated) | -14.6 |  |
| CCn1cc2nc(SCC(=O)Nc3cccc(Cl)c3C)n(Cc3ccc(Cl)cc3)c(=O)c2n1 | -2.07 |  |
| CCOC(=O)c1c(NC(=O)c2ccc(S(=O)(=O)N3CCC(C)CC3)cc2)sc2c1CCN(C(C)C)C2 | 6.25 |  |
| CCSc1ccccc1C(=O)Nc1ccc(-c2nc3ccccc3s2)c(O)c1 |  | 4.65 µM (active) |
| CCOc1ccc(S(=O)(=O)Nc2cc(Cl)ccc2OC)c2cccnc12 | -6.32 |  |
